This is an account of results in PubChem BioAssay.

The structures appear in SMILES notation. The source made the active and inactive calls.

The subject of assay [1] is Human papillomavirus type 1a protein E7 (residues 44-93). Briefly: HPV1a E7 fragment binders on microarrays, primary screen, biochemical, small-molecule microarray, residues 44-93, 635 nm fluorescence (AID 1108).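 Note: E7 fragment applied at 1 µg/mL in TBST for 1 h at 4 C; score combines spot fluorescence with its signal to noise ratio.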 The settings on record: small-molecule microarray binding, fluorescence 635 nm; higher = more signal.
Assay [2] in a line: modulators of HCV replicon luciferase signal, primary screen, HCV replication inhibitor project, Huh7 cells, luciferase reporter (AID 1109).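 Note: huh7 hepatoma cells harbouring a luciferase neomycin HCV replicon reporter; luciferase luminescence as measure of HCV replicon replication; test concentration not given here.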 The note with it: 48 h, higher = more signal. On the technique in general: A replicon is a self-replicating genome or part of one, used to study replication in cells.
The target of assay [3] is Left-right determination factor 2 (Homo sapiens) (UniProt O00292). The assay can be described thus: LEFTY2 binders on small-molecule microarrays, primary screen, biochemical, small-molecule microarray, 635 nm fluorescence scan (AID 1110). The note with it: LEFTY2 binding, higher = more signal.
The target in assay [4] is Calmodulin-1 (Homo sapiens) (UniProt P0DP23). The assay can be described thus: CALM1 binders on microarrays, EGTA buffer, profiling panel, biochemical, small-molecule microarray, Cy5-labelled CALM1 (AID 1111).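 Note: labelled calmodulin applied in Tris saline Tween buffer holding calcium plus EGTA and DTT.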 The note with it: Cy5-CALM1 binding fluorescence, higher = more signal.
Assay [5] has the same target. The assay can be described thus: calcium-bound CALM1 binders on microarrays, profiling panel, artefact control for SMM control-protein annotation, biochemical, small-molecule microarray, Cy5-labelled CALM1, plus calcium (AID 1112).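 Note: score merges spot fluorescence with signal to noise from triplicate slides.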 The settings on record: Cy5-CALM1 binding fluorescence, higher = more signal.
The nature of assay [6]: small-molecule microarray binders of probe aWnt5a, primary screen, biochemical, biotinylated probe, 635/667 nm fluorescence (AID 1113).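 Note: score merges 667 nm fluorescence intensity with signal-to-noise per printed feature.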 The note with it: higher = more signal.
Assay [7] in a line: small-molecule microarray binders of probe aShh, primary screen, biochemical, biotinylated probe, 635/667 nm fluorescence (AID 1114).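 Note: probe is biotin-labelled aShh protein from a stem cell growth factor screen; measures binding of labelled protein to compounds printed on the slide; score merges feature fluorescence at 667 nm with signal-to-noise.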 The note with it: higher = more signal.
Assay [8] is described as follows: small-molecule microarray binders of probe aNog, primary screen, biochemical, biotinylated probe, 635/667 nm fluorescence (AID 1115).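 Note: probe is biotinylated aNog protein used at 0.15 µg/mL for 1 h at 4 C; z-score combines 667 nm fluorescence of each spot with its signal to noise.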 The settings on record: higher = more signal.
Assay [9] addresses Torsin-1A-interacting protein 1 (Homo sapiens) (UniProt Q5JTV8). The assay can be described thus: LAP1 binders from COS7 cell lysate, primary screen, small-molecule microarray, 635/667 nm fluorescence (AID 1116). The note with it: COS7-hLAP1 lysate binding, 635 nm fluorescence, higher = more signal.
In assay [10] the target is Alpha-bungarotoxin (Bungarus multicinctus) (UniProt P60615). Briefly: alpha-bungarotoxin binders on microarray, profiling panel, artefact control for SMM control protein annotation, biochemical, small-molecule microarray, Alexa647 label, 635/667 nm fluorescence (AID 1117). The note with it: alpha-BTX-A647 binding fluorescence, higher = more signal.
Another assay has as its target Albumin (Bos taurus) (UniProt P02769). Briefly: bovine serum albumin binders on microarray, profiling panel, artefact control for SMM control protein annotation, biochemical, small-molecule microarray, Alexa647 label, 635/667 nm fluorescence (AID 1118).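 Note: score merges 667 nm emission intensity and signal-to-noise per printed compound spot.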 The note with it: BSA-A647 binding, fluorescence 635 nm, higher = more signal.
Assay [11] is described as follows: small-molecule microarray binders of probe aXIP, primary screen, biochemical, NeuroSMM set, 635/667 nm fluorescence (AID 1119).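 Note: probe is the protein aXip251-270 applied at 1 µg/mL to compound-printed slides; binding of probe to printed compounds measured as 667 nm fluorescence plus signal to noise.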 The settings on record: higher = more signal, called active from +8 up or from −8 down.
The nature of assay [12]: small-molecule binders of probe aNOTCH3, primary screen, biochemical, small-molecule microarray, 635/667 nm fluorescence (AID 1120).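 Note: probe is a biotin-tagged antibody raised against NOTCH3 rather than NOTCH3 protein; score merges spot fluorescence near 667 nm with spot signal to noise.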 The note with it: higher = more signal.
Assay [13] in a line: small-molecule binders of probe aNOTCH2, primary screen, biochemical, small-molecule microarray, 635/667 nm fluorescence (AID 1121).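 Note: score merges feature fluorescence read at 667 nm with its signal to noise.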 The settings on record: higher = more signal.
Assay [14] addresses Carbonic anhydrase 2 (Homo sapiens) (UniProt P00918). The assay can be described thus: CAII small-molecule binders, profiling panel, biochemical, small-molecule microarray, Alexa647-labelled CAII (AID 1122). The note with it: CAII-A647 binding fluorescence, higher = more signal.
A short description of assay [15]: COS7 lysate on small-molecule microarray, probe aHis, 635 nm (AID 1123).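 Note: z-score combines 667nm fluorescence intensity with signal-to-noise per printed compound spot.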 The note with it: COS7 cell lysate, fluorescence, higher = more signal.
Assay [16] is described as follows: compound binding in COS7 lysate, probe aLAP1, primary screen, cell lysate, small-molecule microarray (AID 1124).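 Note: lysate comes from COS7 cells expressing LAP1 and is applied at 0.3 µg/mL; score merges spot fluorescence near 667 nm with signal-to-noise over triplicate slides.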 The settings on record: probe aLAP1, fluorescence, higher = more signal.
A further assay deals with Sam68 (KHDRBS1). The assay can be described thus: Sam68 small-molecule binders, primary screen, biochemical, small-molecule microarray, 635 nm fluorescence (AID 1125).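 Note: score merges 667 nm channel intensity with signal to noise over triplicate slides.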 The note with it: small-molecule microarray binding, higher = more signal.
For assay [17], the system named is Chordin-like protein 2 (CHRDL2). Briefly: CHRDL2 small-molecule binders, primary screen, biochemical, small-molecule microarray, 635 nm fluorescence (AID 1126).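 Note: printed compound slides probed with Chrdl2 protein at 4 µg/mL for 1 h at 4 C; score merges 667 nm emission intensity with signal to noise over three replicate slides.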 The settings on record: small-molecule microarray binding, fluorescence 635 nm; higher = more signal.
Assay [18] has as its target Concanavalin-A (Canavalia ensiformis) (UniProt P02866). Briefly: ConA small-molecule binders, primary screen, artefact control for SMM control protein annotation, biochemical, small-molecule microarray, Alexa647 label, 635 nm (AID 1127).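 Note: z combines 667 nm emission intensity with signal-to-noise across three replicate slides.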 The settings on record: ConA-A647 binding fluorescence, higher = more signal.

Albumin (Bos taurus), sequence (P02769 whole entry, looked up): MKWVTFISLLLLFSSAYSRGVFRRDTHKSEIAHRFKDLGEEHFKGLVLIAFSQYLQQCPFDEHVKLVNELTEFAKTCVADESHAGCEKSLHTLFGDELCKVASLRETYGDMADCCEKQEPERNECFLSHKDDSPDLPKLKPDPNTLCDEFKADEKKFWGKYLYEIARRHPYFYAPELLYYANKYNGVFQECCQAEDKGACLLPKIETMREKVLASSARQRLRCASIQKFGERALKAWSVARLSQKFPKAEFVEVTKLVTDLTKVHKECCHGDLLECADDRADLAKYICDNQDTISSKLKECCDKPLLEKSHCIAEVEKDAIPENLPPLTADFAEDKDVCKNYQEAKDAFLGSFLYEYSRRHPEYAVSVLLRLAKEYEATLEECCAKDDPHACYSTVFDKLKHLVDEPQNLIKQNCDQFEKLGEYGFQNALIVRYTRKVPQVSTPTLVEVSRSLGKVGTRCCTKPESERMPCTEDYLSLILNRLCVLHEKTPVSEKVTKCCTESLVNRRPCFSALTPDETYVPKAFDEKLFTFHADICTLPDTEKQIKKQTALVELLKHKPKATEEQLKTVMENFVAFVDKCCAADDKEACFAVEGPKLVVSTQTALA
Alpha-bungarotoxin (Bungarus multicinctus), sequence (P60615 whole entry, looked up): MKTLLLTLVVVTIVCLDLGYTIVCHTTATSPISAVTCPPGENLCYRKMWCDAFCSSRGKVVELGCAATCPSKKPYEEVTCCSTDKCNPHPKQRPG
Torsin-1A-interacting protein 1 (Homo sapiens), sequence (Q5JTV8 whole entry, looked up): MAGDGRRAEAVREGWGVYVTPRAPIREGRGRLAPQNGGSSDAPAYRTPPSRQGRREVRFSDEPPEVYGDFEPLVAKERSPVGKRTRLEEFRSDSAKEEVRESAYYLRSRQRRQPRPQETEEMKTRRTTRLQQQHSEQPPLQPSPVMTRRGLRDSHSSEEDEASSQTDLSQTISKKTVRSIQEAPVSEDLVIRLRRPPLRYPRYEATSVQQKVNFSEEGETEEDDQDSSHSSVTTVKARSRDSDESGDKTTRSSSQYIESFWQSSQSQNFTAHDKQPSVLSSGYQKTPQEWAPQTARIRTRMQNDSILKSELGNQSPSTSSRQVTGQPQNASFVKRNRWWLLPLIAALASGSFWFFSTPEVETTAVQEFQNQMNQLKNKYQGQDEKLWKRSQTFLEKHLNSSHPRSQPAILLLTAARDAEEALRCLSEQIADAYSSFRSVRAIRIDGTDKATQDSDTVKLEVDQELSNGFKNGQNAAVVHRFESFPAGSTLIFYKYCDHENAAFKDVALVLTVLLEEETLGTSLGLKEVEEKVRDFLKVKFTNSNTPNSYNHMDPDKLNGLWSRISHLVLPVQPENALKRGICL
Left-right determination factor 2 (Homo sapiens), sequence (O00292 whole entry, looked up): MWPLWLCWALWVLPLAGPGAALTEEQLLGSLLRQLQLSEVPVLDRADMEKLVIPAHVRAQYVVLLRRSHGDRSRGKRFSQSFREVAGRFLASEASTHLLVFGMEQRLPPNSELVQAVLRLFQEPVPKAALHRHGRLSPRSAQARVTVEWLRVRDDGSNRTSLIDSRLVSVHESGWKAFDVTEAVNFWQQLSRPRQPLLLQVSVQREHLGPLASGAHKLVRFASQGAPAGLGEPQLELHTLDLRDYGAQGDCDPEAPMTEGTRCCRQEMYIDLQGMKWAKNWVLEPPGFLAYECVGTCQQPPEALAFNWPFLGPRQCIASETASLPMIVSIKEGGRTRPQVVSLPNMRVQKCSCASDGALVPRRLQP
Concanavalin-A (Canavalia ensiformis), sequence (P02866 whole entry, looked up): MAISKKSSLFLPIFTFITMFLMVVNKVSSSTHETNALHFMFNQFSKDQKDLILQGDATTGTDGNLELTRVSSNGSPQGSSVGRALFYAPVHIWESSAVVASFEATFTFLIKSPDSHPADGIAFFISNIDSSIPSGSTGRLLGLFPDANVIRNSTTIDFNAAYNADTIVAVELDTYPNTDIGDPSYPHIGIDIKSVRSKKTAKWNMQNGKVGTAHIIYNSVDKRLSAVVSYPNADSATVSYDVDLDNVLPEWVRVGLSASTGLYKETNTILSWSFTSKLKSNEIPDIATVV

Regarding `CCOC(=O)C1=CC[C@@H](c2ccccc2)N(S(=O)(=O)c2ccc(C)cc2)[C@H]1C=C(C)C`, the composite z-score in [1] was 1.45; in [3] it was 0.407; in [4], 0.808; in assay [5], -0.0374; in [6], 0.055; in assay [7], 0.199. Also, the composite z-score in [8] is 1.06; in assay [9], 0.647; in assay [10], 0.162; in the assay with Albumin (Bos taurus) it was 0.856; in assay [12], 0.31; in assay [13] it was -0.0209. Also, the composite z-score in assay [14] worked out at 0.491; in [15], 2.14; in [16] it was 0.149; in the assay on Sam68 (KHDRBS1), 1.3; in assay [17], 0.542; in assay [18], 0.947. Also, the z-score in assay [2] is -2.21. In addition, the composite Z-score in assay [11] was 0.325 (inactive).
Turning to `C[N+](C)(C)CCCC[C@@H]1NC(=O)[C@@H]2C[C@H](C(=O)NCCCCCNC(=O)CS)[C@H](c3cccc(OCCO)c3)N2C1=O`, the composite z-score in [1] is 0.911; in [3], 0.0926; in assay [4], -0.0534; in [5], 0.581; in [6], -0.0478; in [7] it was 0.151. Moreover, the composite z-score in [8] is 0.0197; in assay [9] it was -0.034; in [10], 0.568; in the assay with Albumin (Bos taurus) it was 0.666; in assay [12], 0.0287; in assay [13], -0.0662. The composite z-score was 0.399 in assay [14]; 0.46 in [15]; -0.343 in assay [16]; 0.765 with Sam68 (KHDRBS1); 0.361 in [17]; 0.88 in assay [18]. In addition, in [2], the z-score is -0.193. In assay [11], the composite Z-score is 0.0831 (inactive).
With `Cc1ccc(N2C(=O)c3ccccc3[C@](C)(C(=O)NC(C)C)[C@@H]2c2ccc(CO)cc2)nc1`, the composite z-score in assay [1] is -1.24; in [3], -3.6; in assay [4], -1.12; in assay [5], -0.862; in assay [6], -0.219; in assay [7], -0.49. Also, the composite z-score is -0.441 in assay [8]; 0.177 in [9]; 0.24 in assay [10]; -0.546 in the assay with Albumin (Bos taurus); -0.571 in [12]; -0.183 in assay [13]. Moreover, the composite z-score in assay [14] was 0.706; in assay [15], 1.64; in assay [16] it was -0.699; in the assay with Sam68 (KHDRBS1), -1.55; in assay [17] it was -1.13; in assay [18], -1.73. Besides, the z-score in [2] was -0.406. For the same compound, the composite Z-score in assay [11] was -1.02 (inactive).
Consider `O=C1NC(=O)C2C1C=CC(C(O)c1ccc(-c3ccccc3)s1)N2Nc1ccccn1` (stereo not given), for which the composite z-score was -1.13 in assay [1]; 0.18 in assay [3]; 0.0183 in [4]; 0.0403 in assay [5]; 0.0746 in assay [6]; -0.0961 in [7]. In addition, the composite z-score is -0.0545 in [8]; 2.8 in assay [9]; 0.435 in assay [10]; 0.781 with Albumin (Bos taurus); -0.115 in assay [12]; 0.11 in assay [13]. The composite z-score in [14] stood at 0.91; in assay [15], 0.978; in assay [16] it was 1.22; in the assay with Sam68 (KHDRBS1), 0.105; in assay [17], 0.398; in assay [18], 0.83. In assay [2], the z-score is -0.684. Further, the composite Z-score in assay [11] was -1.39 (inactive).
As to `C[C@H]1NC(=O)C([C@@H](C)OCc2ccccc2)NC(=O)[C@@]23C(=O)N[C@@H](Cc4ccccc4)C2[C@H](C)[C@@]2(C)O[C@H]2C3/C=C/CC/C=C/CNC1=O` (stereo not given in full), the composite z-score was -0.165 in assay [1]; 0.416 in [3]; -0.377 in assay [4]; -0.377 in assay [5]; 0.0919 in assay [6]; 0.0815 in assay [7]. Further, the composite z-score is -0.37 in [8]; 0.26 in assay [9]; 0.421 in assay [10]; 0.506 with Albumin (Bos taurus); -0.0647 in assay [12]; -0.0131 in [13]. The composite z-score in assay [14] is 0.665; in [15], -0.308; in [16], 0.03; in the assay on Sam68 (KHDRBS1), -0.389; in assay [17], 0.634; in [18], -1.38. This compound returned a z-score in assay [2] of -0.631. For the same compound, the composite Z-score in assay [11] was -0.169 (inactive).
